These results are taken from PubChem BioAssay AID1508600 (Functional Genomics Laboratory (NCATS/FGL), 2020).

Among all 53,000 sequences or so, about 3,700 (7%) were called active. The entries come from a sample that favours actives as a whole. Values without a mark were called inactive.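 The calls were made as follows: active = gene knockdowns whose robust z-score for IL-1 alpha signal is at least 2 or at most -2, so actives lie on both sides; inactive = the rest.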

The assay is described as follows: Components of the Cytosolic LPS Sensing Pathway: Gene Identification via Genome-wide siRNA Screen.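 Also: robust z of the log signal after scaling to non-targeting control siRNA wells of the plate.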 The note with it: RAW264.7 macrophages, IL-1a HTRF, actives lie on both sides, screened at 100 nM (by protocol), cells primed 5 h with Pam3CSK4 first. In short, it runs like this: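 Cells (RAW264.7, 1×10^4 per well) were transfected with siRNA at 100 nM and cultured 48h at 37 degrees C. Pam3CSK4 was added for 5 hours; LipidA transfection followed for 24 hour. IL-1a was then measured by HTRF.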
Background: Time-resolved FRET reads energy transfer from a long-lived donor to a nearby acceptor.
Turning to GGAGGAUGAUGAGGAGGAUTT against Ppp1r1b, the z-score is 2.35 (active). Under CCCUGAGAAGGAUGCGAAATT against Mgat4b stands 0.44; under CGCAGACAAGAAAUGAAGGTT against Hnf4aos, -1.98; under GGAUCACCUAACGUAAUGGTT against Phlda1, -1.31. Under GGUCAGCGUGGAGUCAAUATT against Fam184b stands -1.92; under GGGCUAGAUGAAUUUUUGATT against Aplnr, -0.181.

In the case of GGUGGACUUCAUGUAGAUUTT against Eif3m, the z-score was -1.07. Under GUCCUGAAGAAGCUCAAGATT against Cartpt stands -0.513; under GCUCUUGACUCACUCAGCATT against Il1bos, -2.01 (active); under GCGGAACUGACUUUCCUGATT against Rhot2, 0.443. Under GCGGAAGUCGAAUCUGUCUTT against Aga stands -1.45. Turning to “GCAUAGAGGACUACAACGATT against Optc”, the z-score was 0.329. As to GGAUGUACUUUGUUAAGGCTT against Tert, the z-score was 2.78 (active). As for GGAACAACCACGGAACCCATT against Il1r2, the z-score is 0.335.

GGAGAAGCAGAUUCUUCAATT against Calhm6: the z-score is -0.0547.

For GCAGCAAUCAGAUCAUGUATT against Platr26, the z-score is -0.694. Under CCAGUGCGUCACUCAGUAATT against Ssmem1 stands -1.11; under GGAUCUACAUUGCUAAAGUTT against Dbil5, 0.0731.

With GCGAGUGCUAACAUGAAAGTT against Sar1a, the z-score was -0.0783. Turning to GGAGGUCCCUUCUUCAGCUTT against Zfp410, the z-score is -1.19. Under GGUAUGUAGGAAUUACAGUTT against AI606181 stands 2.49 (active); under GCAGAUGUAAAUAGCAAAATT against Apc, 0.955; under CGGAUUCGUCUGUUUUCUGTT against Ddi2, 1.97.

For the sequence GGUCAAACAAGAAACAGUUTT against Prdm1, the z-score is 0.417. Under CCUUCCUUACCUACGUGAGTT against Nup88 stands 1.71. For GGCAACUGGAGAUGUGUGUTT against Lpgat1, the z-score is -0.361. Under AAACAGUCAUUUCCUAUAGTT against Olfr1502 stands -2.04 (active). Turning to CCAAUGUGCUCAUGCUCUATT against Nodal, the z-score was 1.06. Consider GGCUGUGCUACAGUUUCUCTT against Get4, for which the z-score was -0.498. Consider GGCUACUGUAGGAAGAAAUTT against Defb20, for which the z-score was 1.7.
